Hits are enriched below; roughly 6.5% of the tested compounds scored in any of these assays.
HT1080NT lethal = kills 2HG-producing HT-1080-NT fibrosarcoma cells. HT-1080-NT fibrosarcoma viability, CellTiter-Glo ATP luminescence, 48 h. Potency, µM (series often up to 46.1 µM), actives largely listed as cytotoxic. 360,000 compounds, 1.6% hits. AID 686970;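 further: NT is the 2HG producing partner of a matched IDH1 knockdown line; nearly all actives have a fitted effect of over 55% in size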
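Fibrosarcoma NT cells, 750 per well in 5% FBS RPMI, were exposed to compound for 48 hours. Viability: CellTiter-Glo luminescence.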
HT1080 IDH1KD tx = HT-1080 IDH1 knockdown cell toxicity (counter line); HT-1080 IDH1 knockdown viability, ATP luminescence, 48 h; Potency, µM (series often up to 46.1 µM), actives largely listed as cytotoxic; 360,000 compounds, 2% hits
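IDH1KD HT-1080 cells, 750/well, RPMI + 5% FBS; compound pinned after 2 h settling; 48 h, 37 °C; CellTiter-Glo luminescence; % activity normalised to DMSO and no-cell wells; curves fitted, classed by r2 and efficacy.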
TGFb SMAD3 inh = TGF-b pathway inhibition | HepG2 CAGA-GFP TGF-b/SMAD3 reporter, GFP fluorescence, 18 h; TGF-beta stimulated, 500 pg/mL final | Potency, µM (top dose mostly 46.1 µM), actives largely listed as inhibitors | 410,000 compounds, 1.2% hits | AID 588855; further: nearly all actives have a fitted effect of over 65% in size
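GFP signal (ex488/em500-530) from TGF-beta-stimulated HEPG2 CAGA-GFP cells, 500 pg/mL final, 18 h at 37 degrees C in DMEM plus 1% FBS, normalized to unstimulated and DMSO-stimulated controls.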
Giardia killer = kills Giardia lamblia | activity change, % at 7.66 µM, hits read low | 340,000 compounds, 0.15% hits | Giardia lamblia trophozoite viability; in the data active means activity change below about -80%; inconclusive means between about -30% and that limit;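 further: parasites exposed to compound for two days anaerobically before the ATP read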
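Giardia trophozoites, 100 cells per well, were exposed to compounds for 48 hrs at 37 deg C under anaerobic conditions; viability was then read as ATP content by bioluminescence after 15-30 min at room temperature.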
HepG2 tox = HepG2 cytotoxicity, counter-screen for TGF-b inhibitors | HepG2 CAGA-GFP viability, ATP luminescence, 18 h | Potency, µM (highest dose often 46.1 µM), actives largely listed as cytotoxic | 410,000 compounds, 0.76% hits
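CellTiter-Glo luminescence gave cytotoxicity after 18 hours at 37 degrees C. The cells were HepG2 CAGA-GFP in 1% FBS DMEM, stimulated with 500 pg/mL TGF-beta after compound addition. %Activity was normalised to no-cell wells (complete cell-killing) and DMSO (no toxicity), and curves were fitted and classified.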
IL-1B inflam inh = blocks inflammasome-driven IL-1 beta release; THP-1 LPS/ATP IL-1B secretion, AlphaLISA, 16 h; stronger effect = lower value; activity change, % at 57.5 µM; 360,000 compounds, 4.7% hits; in the data active means activity change below about -50%; inconclusive means mostly about -30% to -49%
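THP-1 cells pretreated 1 hr with compounds (up to 57.5 uM final), then stimulated with LPS (250 ng/mL final) plus ATP (1.25 mM final); secreted IL-1B measured by AlphaLISA after 16 hr, decreased signal indicating inhibition.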
Each line names hits and unclear results; the compound was inactive in the other large screens. Unless noted, the call rests on the fitted dose curve; in most records, active means well fitted curve in the direction sought with a large enough effect; inconclusive means small, poorly fitted or top-dose-only effect, or another doubt; inactive means no such curve, though single readings can be large; an effect the other way counts as inactive or inconclusive.

CCCCCC(=O)N1CC2(CC(c3cccc(NC(=O)COc4ccc(Cl)cc4)c3)=NO2)C[C@@H]1C(N)=O (stereo not given in full)	TGFb SMAD3 inh inconclusive, IL-1B inflam inh -67
O=c1c2ccccc2sc2nc(C3CCCCC3)n(Cc3ccco3)c(=O)c12	none
CC1CCN(c2ccc(-c3cccs3)nn2)CC1	HT1080NT lethal inconclusive, Giardia killer -94
COc1ccc(OC)c(N(CC(=O)NCCSCc2ccc(C)cc2)S(C)(=O)=O)c1	IL-1B inflam inh -62
CC(=O)N1CCc2cc(S(=O)(=O)NCCC3=CCCCC3)ccc21	HT1080 IDH1KD tx 21µM
Cc1ccc(OCC(=O)N2N=C(c3ccc(Cl)cc3)CC2c2ccco2)c([N+](=O)[O-])n1 (stereo not given)	IL-1B inflam inh -54
O=C(CC1C(=O)NCCN1C(=O)Nc1ccccc1)Nc1cc(Cl)cc(Cl)c1 (stereo not given)	HT1080NT lethal 16µM, HT1080 IDH1KD tx 26µM, TGFb SMAD3 inh inconclusive, IL-1B inflam inh inconclusive
Cc1cc(/C=c2\sc3nc4ccccc4n3c2=O)c(C)n1-c1ccc(C(=O)O)cc1	TGFb SMAD3 inh inconclusive
CSc1ccc(C(=O)C2CCCN(S(=O)(=O)c3c(C)noc3C)C2)cc1 (stereo not given)	IL-1B inflam inh -51.9
CCCCCCOC(=O)c1ccccc1NC(=O)/C=C/C(=O)O	IL-1B inflam inh -100
CSc1nc(N(C)NC(=O)c2ccccc2)c2ccccc2n1	HT1080NT lethal 0.58µM, HT1080 IDH1KD tx 0.58µM
CCC(C)(C)NC(=O)C(c1ccc(F)cc1)N(Cc1ccco1)C(=O)c1cnccn1 (stereo not given)	IL-1B inflam inh -83
O=S(=O)(Nc1ccc(-c2csc(-c3ccccc3)n2)cc1)c1ccc(F)cc1	TGFb SMAD3 inh inconclusive, IL-1B inflam inh -100.9
COC(=O)c1c(NC(=O)/C=C/C(=O)O)sc(Cc2ccccc2)c1C	HT1080 IDH1KD tx inconclusive, TGFb SMAD3 inh inconclusive, IL-1B inflam inh -110.9
Cn1c(=O)c2c(nc(SCc3nn[nH]n3)n2Cc2ccccc2F)n(C)c1=O	none
CCOc1ccc(NC(=O)c2nc(S(=O)(=O)Cc3ccccc3C)ncc2Cl)cc1	TGFb SMAD3 inh 13µM (no result: HT1080NT lethal, HT1080 IDH1KD tx, Giardia killer, IL-1B inflam inh)
COc1ccc(-c2[nH]ncc2[C@@H]2C[C@H]3CN(Cc4ccccc4C)C(=O)[C@]34CCCN24)cc1	TGFb SMAD3 inh inconclusive
COc1ccc(OC)c(CCNC(=O)c2ccc3c(c2)N(Cc2ccc(F)cc2)CCS3)c1	none
CC(C(=O)O)N(c1ccccc1Cl)S(C)(=O)=O (stereo not given)	none
CN(C)C1=NCCN1CCCC1CCCCC1	TGFb SMAD3 inh inconclusive, IL-1B inflam inh inconclusive
Cc1ccc(S(=O)(=O)NCC(=O)NCC(=O)OCc2c(F)cccc2Cl)cc1	none
C/C=C/COC(=O)c1[nH]c2c(c1C)C(=O)CC(c1ccco1)C2 (stereo not given)	HT1080NT lethal 1µM, HT1080 IDH1KD tx 0.65µM, TGFb SMAD3 inh inconclusive
Cc1nn(-c2ccccc2)c(Cl)c1CN(C(=O)CCl)c1cccc2ccccc12	HT1080NT lethal 4.1µM, HT1080 IDH1KD tx 5.2µM, TGFb SMAD3 inh inconclusive, IL-1B inflam inh -98
C#CCOc1ccc(Cl)cc1/C=C1/C(=O)ON=C1C	none
Cc1ccc(NC(=O)c2cc(S(=O)(=O)NCCC3=CCCCC3)ccc2F)cc1F	HT1080NT lethal inconclusive, HT1080 IDH1KD tx inconclusive, TGFb SMAD3 inh inconclusive, IL-1B inflam inh -77
CCc1cnc(Nc2nc(C(N)Cc3ccc(F)cc3)cs2)nc1 (stereo not given)	HT1080NT lethal inconclusive, HT1080 IDH1KD tx 23µM, TGFb SMAD3 inh inconclusive, IL-1B inflam inh -62 (no result: Giardia killer)
COc1cc2c(cc1OC)C1Cc3ccc(OC)c(OC)c3C[N+]1([O-])CC2 (stereo not given)	none
O=[N+]([O-])c1ccc(Cl)c(S(=O)(=O)Nc2cccc(-c3ccc(N4CCCC4)nn3)c2)c1	IL-1B inflam inh inconclusive
C=C(C)COc1ccc(-c2[nH]ncc2-c2ccccc2)c(O)c1	HT1080NT lethal inconclusive, HT1080 IDH1KD tx inconclusive, TGFb SMAD3 inh 11.2µM, IL-1B inflam inh inconclusive
Cc1c(C(=O)OCc2ccccc2)[nH]c2c1C(=O)CC(c1ccc(Cl)cc1)C2 (stereo not given)	none (no result: HT1080NT lethal, HT1080 IDH1KD tx, Giardia killer, IL-1B inflam inh)
CCCCN(C)C(=O)c1ccc(Nc2nc(C(N)Cc3ccc(C(F)(F)F)cc3)cs2)nc1 (stereo not given)	HT1080NT lethal inconclusive, HT1080 IDH1KD tx 16.4µM, TGFb SMAD3 inh inconclusive, HepG2 tox 11.2µM (no result: Giardia killer)
CC(C)COCc1ccc(O)c2ncccc12	HT1080NT lethal 20.6µM, HT1080 IDH1KD tx 10.3µM, TGFb SMAD3 inh 10µM
CCOC(=O)N1CCN(C(=O)CNS(=O)(=O)c2cccs2)CC1	none
COc1ccc(NC(=O)Nc2nc(C(N)C3CCCCC3)cs2)cc1 (stereo not given)	HT1080NT lethal inconclusive, HT1080 IDH1KD tx inconclusive, TGFb SMAD3 inh inconclusive, IL-1B inflam inh inconclusive (no result: Giardia killer)
Cc1ccc2cccc(NC(=S)NC(=O)c3c(Br)cnn3C)c2n1	none
COc1ccc(C(=O)N2CCN(c3cccc(Cl)c3)CC2)c(OC)c1	HT1080NT lethal 15µM, HT1080 IDH1KD tx inconclusive
O=C1/C(=C/c2ccc(F)cc2)SC(=S)N1CC(=O)N1CCCCC1c1cccnc1 (stereo not given)	HT1080 IDH1KD tx inconclusive, TGFb SMAD3 inh inconclusive
CCCCCCCCN1C(=O)[C@H](CC(=O)NCCCOCCCC)C[C@@]2(C(=O)OC)CCCCC=C12	HT1080NT lethal inconclusive, HT1080 IDH1KD tx inconclusive, IL-1B inflam inh -77.6 (no result: TGFb SMAD3 inh, Giardia killer, HepG2 tox)
CCOc1ccccc1NC(=O)c1nnn(-c2ccc3c(c2)OCCO3)c1N	IL-1B inflam inh inconclusive
O=C(CCSc1ccccc1Cl)Nc1cccc([N+](=O)[O-])c1	HT1080 IDH1KD tx inconclusive, TGFb SMAD3 inh inconclusive, IL-1B inflam inh -150
COc1cccc(SCc2noc(C(=O)NCCN(C)C)c2C(=O)NCCN(C)C)c1	none
Cc1ccc(C(=O)Nc2cccc(O)c2)cc1S(=O)(=O)N1CCCCCC1	TGFb SMAD3 inh inconclusive, IL-1B inflam inh -57
O=C(NCc1cccnc1)c1cc(C2CCCCN2C(=O)OCCF)on1 (stereo not given)	HT1080NT lethal inconclusive (no result: Giardia killer)
O=C(NCCN1CCOCC1)c1ccccc1-c1ccccc1	none
COC(=O)c1ccccc1NC(=O)Nc1cccs1	none
CC(C)NC(=O)CC(c1ccccc1)c1cc(Br)ccc1O (stereo not given)	HT1080 IDH1KD tx inconclusive
CCc1ccccc1NC(=O)C1CCN(c2nn3c(=O)cc(C)nc3s2)CC1	TGFb SMAD3 inh inconclusive (no result: HT1080NT lethal, HT1080 IDH1KD tx, Giardia killer, IL-1B inflam inh)
CCc1ccccc1NC(=S)N1CCCCCC1	none

Source: PubChem BioAssay (National Center for Advancing Translational Sciences (NCATS))
